Many of the other results were omitted from the sample, so hits are more common in it than they were.
Sfp PPTase inh – Sfp phosphopantetheinyl transferase inhibition. 310,000 compounds, 3.5% hits. Q9F4F7. Biochemical Sfp PPTase activity, qHTS. Potency, µM, usual class: inhibitors. AID 1490;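 note: the enzyme is Sfp with the accession as filed and its product quenches rhodamine fluorescence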
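Compounds were incubated with enzyme (final 15 nM) for 15 min at room temperature before substrate addition started the reaction. Fluorescence at 525 nm excitation, 598 nm emission was recorded immediately and after 30 minutes.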
ALOX12 inh – blocks human arachidonate 12S-lipoxygenase. purified 12hLO, xylenol orange hydroperoxide absorbance. 580,000 compounds, 1.1% hits. AID 1671190. Potency, µM (series often up to 108 µM), hits mostly inhibitors
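Purified human 12hLO at 150 nM in 25 mM Hepes, 0.01% Triton X-100, pH 7.0, preincubated 15 min at room temperature with compound. Reaction started with 40 uM arachidonic acid, 30 min at room temperature. Hydroperoxide measured by Fe-xylenol orange, 573/405 nm absorbance ratio.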
VDR inh – vitamin D3 receptor (human) inhibition | AID 504847 | P11473 | 400,000 compounds, 0.93% hits | Potency, µM, hits mostly inhibitors | VDR-SRC2-3 peptide fluorescence polarization, 2 h
Target sequence (P11473 whole entry, looked up): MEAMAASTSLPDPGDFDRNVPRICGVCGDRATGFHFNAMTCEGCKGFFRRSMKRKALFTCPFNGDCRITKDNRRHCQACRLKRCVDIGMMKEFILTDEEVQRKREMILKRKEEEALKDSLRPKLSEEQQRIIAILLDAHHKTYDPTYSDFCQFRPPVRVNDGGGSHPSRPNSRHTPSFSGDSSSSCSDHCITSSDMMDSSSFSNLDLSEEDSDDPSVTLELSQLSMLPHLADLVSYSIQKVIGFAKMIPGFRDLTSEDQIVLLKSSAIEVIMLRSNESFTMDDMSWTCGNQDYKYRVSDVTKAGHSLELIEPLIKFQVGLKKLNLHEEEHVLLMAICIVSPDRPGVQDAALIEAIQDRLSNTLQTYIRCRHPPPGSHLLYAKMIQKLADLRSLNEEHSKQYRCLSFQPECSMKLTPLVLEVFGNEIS
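Signal is fluorescence polarization, reporting how far test compounds block the interaction of VDR with the SRC2-3 coregulator peptide after a 2 h room-temperature incubation.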
Glioma ERSR ind – ER stress response induction in glioma | U87-MG GRP78 promoter luciferase reporter, 16 h | Potency, µM, most hits filed as activators | 420,000 compounds, 0.02% hits; note: series mostly up to about 76 µM; nearly all actives have a fitted effect of over 35% in size
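Stably transfected U87-MG human glioma cells carrying a GRP78-based luminescent sensor were seeded at 1000 cells/well, pin-dosed with compounds and incubated 16 h. Luciferase reagent was then added, and end-point luminescence was read after 10 min at room temperature.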
G9a block – inhibitors of human histone lysine methyltransferase G9a. G9a H3K9 monomethylation, AlphaScreen, 2 h. Potency, µM (highest dose often 102 µM), usual class: inhibitors. Q96KQ7. 350,000 compounds, 8.8% hits; note: nearly all actives have a fitted effect of over 75% in size
Target sequence (Q96KQ7 913-1193 limits assumed): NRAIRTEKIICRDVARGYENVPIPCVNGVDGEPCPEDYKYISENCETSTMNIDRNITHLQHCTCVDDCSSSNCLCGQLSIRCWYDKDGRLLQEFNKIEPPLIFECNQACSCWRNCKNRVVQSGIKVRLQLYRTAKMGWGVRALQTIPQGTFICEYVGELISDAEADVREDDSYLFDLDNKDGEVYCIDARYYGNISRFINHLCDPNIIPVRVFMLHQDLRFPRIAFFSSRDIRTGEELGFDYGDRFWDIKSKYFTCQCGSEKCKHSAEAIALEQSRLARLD
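Enzyme 20 nM + cpd, 15 min RT; add b-H3K9 pep 500 nM / SAM 20 uM; 2 h RT; anti-H3K9me1 Ab 0.5 ug/mL + SA donor / anti-rabbit acceptor beads 20 ug/mL each, 10 min; AlphaScreen read.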
Hits are given with their value; 0 = inactive; ? = inconclusive; - = not tested or not shown; ! = not confirmed by another sample; [ ] = remark or other dose. Calls come from the whole dose curve; as a rule, active = well fitted curve in the direction sought with a large enough effect; inconclusive = small, poorly fitted or top-dose-only effect, or another doubt; inactive = no such curve, though single readings can be large; an effect the other way counts as inactive or inconclusive.

SMILES	Sfp PPTase inh	ALOX12 inh	VDR inh	Glioma ERSR ind	G9a block
CN1CCN(S(=O)(=O)c2ccc(N3CCN(C(c4ccccc4)c4ccccc4)CC3)nc2)CC1	0	0	0	0	25µM
O=C(O)C(c1c[nH]c2ccccc12)N1CCN(C/C=C/c2ccccc2)CC1 (stereo unspecified)	-	0	-	-	-
COc1ccc(-n2c(CCc3ccccc3)n[nH]c2=S)cc1	0	?	0	0	0
Cc1[nH]ccc(=O)c1Oc1ncc(C(F)(F)F)cc1Cl	0	0	0	0	56.2µM
CCOC(=O)c1cc(C)[nH]c(=S)c1C#N	40µM	?	0	0	0[0.501 µM]
COc1ccc(Cc2n[nH]c(=S)n2C)cc1Br	?	?	0	0	?
Cc1ccc(NS(=O)(=O)c2cc(NC(=O)c3ccc4c(c3)NC(=O)CS4)ccc2Cl)c(C)c1	16µM	?	0	0	2.8µM
COc1ccccc1NS(=O)(=O)c1cc(NC(=O)CCC2CCCC2)ccc1N1CCOCC1	0	0	0	0	1.41µM
Cc1cccc(-c2cc(Nc3cccc(C(=O)N(C)Cc4ccccc4)c3)ncn2)c1	-	0	-	-	-
CC(=O)N1CCC(C(=O)N2CCN(c3cccc(Cl)c3)CC2)CC1	-	0	-	-	-
Cc1cccc(/N=C/c2c(C)[nH]n(-c3ccccc3)c2=O)n1	0	0	0	0	?
CCN(C)c1cc2c(c3c1ccn3C)C1CCC2C1 (stereo unspecified)	-	0	-	0	-
CCN(CC)C(=O)[C@@H]1CCC[C@@H](NC(=O)c2ccccc2)CN(C)C(=O)C1	-	0	-	-	-
COCCn1ccc2ccc(C(=O)NC3CCCc4c3[nH]c3ccccc43)cc21 (stereo unspecified)	-	40µM	-	-	-
CCOc1ccc2nc(NCCNC(=O)C(C)C)c(C)cc2c1	0	0	0	0	0
CCN1/C(=C2/SC(=S)NC2=O)Sc2ccccc21	0	?	0	0	8.9µM
COc1cccc(C2c3c(oc4ccccc4c3=O)C(=O)N2CCCN2CCOCC2)c1 (stereo unspecified)	0	0	0	0	50.1µM
Cc1oc(-c2cccs2)nc1CS(=O)CC(=O)NCCc1ccccc1 (stereo unspecified)	0	0	?	0	50µM
Cc1cc2cc3c(cc2nc1SCc1ccc(C(=O)O)cc1)OCCO3	0	0	0	0	50.1µM
CCOc1ccc(NC2SC(=O)N(Cc3ccccc3)C2=O)cc1 (stereo unspecified)	-	0	0	0	11.2µM
COc1ccc(S(=O)(=O)Nc2ccncc2)c(C)c1C	89µM	0	0	0	0
O=C(CCc1ncc(-c2ccc(F)cc2F)o1)N1CCN(S(=O)(=O)c2cc(F)ccc2F)CC1	-	0	-	-	-
CCc1ccc(C(=O)N2CCc3c(sc4ncnc(N)c34)C2)cc1	-	0	-	-	-
Cc1ccc(NC(=O)c2ccc3c(Cl)c4c(nc3c2)CCCC4)cc1F	-	0	-	-	-
Cc1ccc(CNC(=O)CCC2CCCN(C(=O)c3ccc4c(c3)OCO4)C2)o1 (stereo unspecified)	28µM	0	0	0	50µM
SMILES	Sfp PPTase inh	ALOX12 inh	VDR inh	Glioma ERSR ind	G9a block
COC(=O)CNCc1cccc(F)c1	-	0	-	-	-
O=C1/C(=C/c2ccccc2O)SC(=S)N1Cc1cccnc1	50µM	?	?	0	?
Cc1cccc[n+]1C1C(c2ccccc2)C(C#N)=C(C(=C=[N-])C#N)NC1(O)C1CC1 (stereo unspecified)	0	-	0	0	40µM
CC(C)(C)c1ccc(S(=O)(=O)NC(Cc2ccccc2)C(=O)O)cc1 (stereo unspecified)	?	0	0	0	79.4µM
COc1ccc(CCC(C)Nc2ccccc2F)cc1 (stereo unspecified)	0	0	0	0	0
NS(=O)(=O)c1ccc(NC(=O)Nc2ccccc2)cc1	0	0	0	0	0
Cc1ccsc1/C=N/n1c(-c2cccnc2)n[nH]c1=S	0	?	0	0	?
CC/C=C\CCCCCCCCCCOC(C)=O	-	0	-	-	-
Cc1nc2nc(N)nn2c(C)c1CC(=O)NC(C)C	-	0	-	-	-
Cc1ccc(C2CC(c3ccco3)n3ncnc3N2)cc1 (stereo unspecified)	?	0	0	0	?
COc1cc(/C=C2\SC(N)=NC2=O)cc(Cl)c1O	0	0	0	0	0[0.501 µM]
COc1ccc(C)cc1/C=C/C(=O)N1CCN(S(=O)(=O)c2cccs2)CC1	-	0	-	0	-
COc1ccc(C(C[N+](=O)[O-])C2(c3ccc(OC)c(OC)c3)C(=O)c3ccccc3C2=O)cc1 (stereo unspecified)	?	-	32µM	0	?
Cc1ccc(C(=O)O)cc1NC(=O)C1=CSCCO1	0	0	0	0	50µM
Cc1ccc(OCc2nc(C#N)c(N3CCCCC3)o2)cc1	0	0	0	0	39.8µM
O=C(O)CCc1ccc(-c2ccccc2)n1NC(=O)c1ccc(Cl)cc1	-	0	-	-	-
CCOc1ccc(C(=O)Nc2cc3c(cc2N2CCCC2)n(CC)c(=O)n3CC)cc1OCC	0	0	0	0	45µM
COc1ccc(N2CCN(Cc3nnnn3C3CCCCC3)CC2)cc1	0	0	0	0	50µM
S=c1[nH]nc(-c2cc(-c3ccccc3)n[nH]2)n1/N=C/c1ccc(Cl)cc1	0	0	0	0	?
COc1ccc(CN(CCC#N)C(=S)NC(=O)c2ccccc2)cc1	0	0	0	0	39.8µM
CN1CC(=O)N(CC(=O)Nc2ccc(N(C)C)cc2)c2ccccc2C1=O	?	0	0	0	14µM
C#CCNC(=O)NC(CCC)c1ccccc1 (stereo unspecified)	-	0	-	-	-
Cc1ccc(NS(=O)(=O)c2cc(C(=O)Nc3cccnc3)ccc2C)cc1	0	?	0	0	79.4µM
COc1ccc(/C=C2/CCCC(CN(C)C)C2=O)cc1 (stereo unspecified)	-	?	?	0	-
COc1ccc(-n2ncc3c(NCC(C)C)ncnc32)cc1	0	6.3µM	0	0	0
SMILES	Sfp PPTase inh	ALOX12 inh	VDR inh	Glioma ERSR ind	G9a block
COc1ccc(/C(O)=C2/C(=O)C(=O)N(CCCN(C)C)C2c2ccccc2)cc1Cl (stereo unspecified)	0	-	-	-	?
COc1ccccc1CCNC(=O)Cn1c(=O)oc2ccccc21	0	0	0	0	39.8µM
COCCCn1c(SCc2nnc(-c3ccccc3)o2)nc2sc3c(c2c1=O)CCC3	0	?	0	0	0
CC(C)C(O)(C#CCN1CCCCC1)c1ccccc1 (stereo unspecified)	0	0	0	0	0[12.7 µM]
c1cc(CNC2CCCC2)cs1	-	0	-	-	-
CCC/C=C/c1ccc(CN2C(C(C)C)C(=O)N(Cc3cn(Cc4ccco4)nn3)CCS2(=O)=O)cc1 (stereo unspecified)	-	45µM	-	0	-
COC(=O)c1ccccc1NC(=O)Cc1nc(-c2ccccc2)sc1-c1ccc(C)cc1	0	?	0	0	44.7µM
CC(=O)C1=C(C)NC(SCC(N)=O)=C(C#N)C1c1cccs1 (stereo unspecified)	0	0	0	0	?
COc1ccc(NC(=O)CSc2nnc(-c3ccco3)c(-c3ccco3)n2)cc1OC	35µM	0	0	0	7.1µM
Cc1ccc(F)c(S(=O)(=O)N(Cc2nccn2C)C2CC2)c1	-	0	-	-	-
CCc1ccccc1NC(=O)c1cc(-c2ccco2)on1	0	0	0	0	40µM
CC1=CCC(=C(C)C)CC1	-	0	-	-	-
COCc1cccc(C(=O)NCc2ccc(C(=O)O)cc2)c1	-	0	-	-	-
COC(=O)C1=C(C)N(Cc2ccc(Cl)cc2)C(=S)NC1c1ccc(Br)cc1 (stereo unspecified)	-	32µM	-	-	-
COC(=O)c1ccc(C2C(C#N)=C(N)Oc3cc(O)ccc32)cc1 (stereo unspecified)	0	25.1µM	0	0	0
CC(C)Cn1nc(C(=O)NN2C(=O)NC(c3ccccc3)(c3ccccc3)C2=O)c2ccccc2c1=O	-	0	-	-	-
Cc1cccc(NC(=O)CS(=O)(=O)c2cn(CC(=O)N3CCOCC3)c3ccccc23)c1	0	0	0	0	?
